From the supplement of paper PMC10849652
Of roughly 7,900 targets only a part is listed; those with a hit were picked by preference. About 0.6% of all pairs of compound and target were hits. Unmarked numbers belong to inactive results.

What was measured:
Test in all cases: log2 fold change, soluble protein after heating vs DMSO (PISA); higher = thermal stabilisation; K562 cells, 10 uM, 30 min; active = over 0.2 and 3.5 SD of the protein, either way, in both replicates (recomputed)
[1] = compound: CC1=C(C=C(C=C1)NC(=O)C2=CC(=CC=C2)C(C)(C)C#N)NC3=CC4=C(C=C3)N=CN(C4=O)C
In short: (§1)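 Aliquots of K562 cells (2×10^6 cells/mL) treated with 10 μM compound for 30 min were heated for 3 min over 48°C-58°C. After pooling and extraction in PBS with 0.5% NP-40 at 4°C, soluble protein from a 21,000xg, 90 min spin was quantified by TMTpro 16plex LC-MS/MS with channel sums equalised. Thermal stability is expressed against control samples, from duplicates, as a log2 fold change.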

[2] = compound: CC1=C(C=C(C=C1)NC(=O)C2=CC(=CC=C2)N(C)C)NC(=O)C3=CC=C(C=C3)O
In short: as §1

[3] = compound: CC1=CC=C(C=C1)SC2=C3C=C(SC3=CN=C2)C(=O)N
In short: as §1

[4] = compound: CC1=NC(=CC=C1)C2=C(N=C(N2)C(C)(C)C)C3=CC4=NC=CN=C4C=C3
In short: as §1

Nexturastat A = compound: CCCCN(Cc1ccc(C(=O)NO)cc1)C(=O)Nc1ccccc1 [Nexturastat A]
In short: as §1

vemurafenib = compound: CCCS(=O)(=O)Nc1ccc(F)c(C(=O)c2c[nH]c3ncc(-c4ccc(Cl)cc4)cc23)c1F [vemurafenib]
In short: as §1

[5] = compound: CCCS(=O)(=O)Nc1ccc(F)c(C(=O)c2c[nH]c3ncc(Cl)cc23)c1F
In short: as §1

[6] = compound: CCCc1cc(C)[nH]c(=O)c1CNC(=O)c1cc(-c2ccnc(N3CCN(C)CC3)c2)cc2c1cnn2C(C)C
In short: as §1

givinostat = compound: CCN(CC)Cc1ccc2cc(COC(=O)Nc3ccc(C(=O)NO)cc3)ccc2c1 [givinostat]
In short: as §1

barasertib = compound: CCN(CCCOc1ccc2c(Nc3cc(CC(=O)Nc4cccc(F)c4)[nH]n3)ncnc2c1)CCOP(=O)(O)O [barasertib]
In short: as §1

[7] = compound: CC[C@@H]1C(=O)N(C)c2cnc(Nc3ccc(C(=O)NC4CCN(C)CC4)cc3OC)nc2N1C1CCCC1
In short: as §1

volasertib = compound: CC[C@@H]1C(=O)N(C)c2cnc(Nc3ccc(C(=O)N[C@H]4CC[C@H](N5CCN(CC6CC6)CC5)CC4)cc3OC)nc2N1C(C)C [volasertib]
In short: as §1

[8] = compound: CC[C@H](C)N1C=C(C2=C(C=C(C=C21)C3=CN=C(C=C3)N4CCNCC4)C(=O)NCC5=C(C=C(NC5=O)C)C)C
In short: as §1

epoxomicin = compound: CC[C@H](C)[C@@H](C(=O)N[C@@H]([C@@H](C)O)C(=O)N[C@@H](CC(C)C)C(=O)[C@]1(CO1)C)NC(=O)[C@H]([C@@H](C)CC)N(C)C(=O)C [epoxomicin]
In short: as §1

[9] = compound: CCn1c(C(=O)N(C2CC2)C2CC2)cc2c3c(ncn3C)c(Nc3cc(C)n(C)n3)nc21
In short: as §1

[10] = compound: CCn1cc(-c2ccnc3[nH]c(-c4cccc(CN(C)C)c4)cc23)c(-c2ccc(NC(=O)N(C)C)cc2)n1
In short: as §1

[11] = compound: CN(C)CC(=O)Nc1ccc2[nH]c(=O)c3ccccc3c2c1
In short: as §1

rosiglitazone = compound: CN(CCOC1=CC=C(C=C1)C[C@H]2C(=O)NC(=O)S2)C3=CC=CC=N3 (racemic) [rosiglitazone]
In short: as §1

[12] = compound: CN1C2=C(C3=C1C(=O)N(N=C3)CC4=CC(=CC=C4)N)SC(=C2)S(=O)C
In short: as §1

[13] = compound: CN1CCC(CNc2ccc3ncc(-c4cccc(OC(F)(F)F)c4)n3n2)CC1
In short: as §1

Sequence of UniProt Q29RF7 (Q29RF7 whole entry, looked up): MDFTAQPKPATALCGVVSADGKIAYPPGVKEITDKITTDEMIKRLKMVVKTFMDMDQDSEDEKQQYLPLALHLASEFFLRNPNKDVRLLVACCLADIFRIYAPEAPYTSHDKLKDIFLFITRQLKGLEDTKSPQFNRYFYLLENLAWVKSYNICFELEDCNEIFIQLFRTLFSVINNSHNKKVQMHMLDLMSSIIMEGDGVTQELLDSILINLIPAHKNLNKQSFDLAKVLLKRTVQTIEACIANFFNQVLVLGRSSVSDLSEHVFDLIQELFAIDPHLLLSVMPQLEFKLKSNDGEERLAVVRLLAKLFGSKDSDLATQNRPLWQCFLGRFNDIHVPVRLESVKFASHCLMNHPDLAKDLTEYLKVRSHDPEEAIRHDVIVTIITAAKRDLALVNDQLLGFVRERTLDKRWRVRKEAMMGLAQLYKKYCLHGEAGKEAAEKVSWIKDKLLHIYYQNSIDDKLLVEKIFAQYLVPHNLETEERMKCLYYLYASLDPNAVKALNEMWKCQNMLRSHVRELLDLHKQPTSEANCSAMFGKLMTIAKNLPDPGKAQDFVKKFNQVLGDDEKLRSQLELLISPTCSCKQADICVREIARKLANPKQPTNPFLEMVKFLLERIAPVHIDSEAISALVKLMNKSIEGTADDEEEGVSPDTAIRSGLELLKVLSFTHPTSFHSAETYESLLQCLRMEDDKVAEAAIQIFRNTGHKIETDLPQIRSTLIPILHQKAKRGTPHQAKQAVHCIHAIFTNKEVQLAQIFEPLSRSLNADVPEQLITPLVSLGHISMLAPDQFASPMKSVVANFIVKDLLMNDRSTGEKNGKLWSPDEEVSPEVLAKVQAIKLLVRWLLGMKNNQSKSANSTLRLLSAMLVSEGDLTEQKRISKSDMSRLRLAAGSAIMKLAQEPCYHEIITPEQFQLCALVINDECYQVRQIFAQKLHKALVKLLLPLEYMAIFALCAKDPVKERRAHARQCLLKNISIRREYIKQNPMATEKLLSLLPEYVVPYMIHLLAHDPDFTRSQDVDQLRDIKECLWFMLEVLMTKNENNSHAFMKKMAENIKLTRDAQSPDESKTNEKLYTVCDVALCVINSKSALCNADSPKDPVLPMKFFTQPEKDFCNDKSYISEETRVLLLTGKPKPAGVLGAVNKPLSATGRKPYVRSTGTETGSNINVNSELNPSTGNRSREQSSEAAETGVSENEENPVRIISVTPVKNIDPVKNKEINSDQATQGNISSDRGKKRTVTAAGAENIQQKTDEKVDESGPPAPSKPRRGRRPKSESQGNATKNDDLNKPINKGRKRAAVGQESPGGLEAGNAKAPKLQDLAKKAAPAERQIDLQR
Sequence of UniProt O60678 (O60678 whole entry, looked up): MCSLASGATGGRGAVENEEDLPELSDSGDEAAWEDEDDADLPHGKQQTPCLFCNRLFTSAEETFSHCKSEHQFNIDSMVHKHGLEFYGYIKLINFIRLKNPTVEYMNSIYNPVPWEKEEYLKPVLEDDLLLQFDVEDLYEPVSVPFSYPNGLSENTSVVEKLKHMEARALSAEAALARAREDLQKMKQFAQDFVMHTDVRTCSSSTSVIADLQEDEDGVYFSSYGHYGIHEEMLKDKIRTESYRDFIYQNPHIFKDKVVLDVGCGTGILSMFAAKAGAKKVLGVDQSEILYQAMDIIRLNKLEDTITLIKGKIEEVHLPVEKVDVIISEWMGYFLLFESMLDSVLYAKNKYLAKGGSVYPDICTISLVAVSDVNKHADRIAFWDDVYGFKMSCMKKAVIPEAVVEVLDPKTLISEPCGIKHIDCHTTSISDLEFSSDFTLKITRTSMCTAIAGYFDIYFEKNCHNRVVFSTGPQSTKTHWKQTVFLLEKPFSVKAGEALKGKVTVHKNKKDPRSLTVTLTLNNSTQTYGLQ
Sequence of UniProt P46019 (P46019 whole entry, looked up): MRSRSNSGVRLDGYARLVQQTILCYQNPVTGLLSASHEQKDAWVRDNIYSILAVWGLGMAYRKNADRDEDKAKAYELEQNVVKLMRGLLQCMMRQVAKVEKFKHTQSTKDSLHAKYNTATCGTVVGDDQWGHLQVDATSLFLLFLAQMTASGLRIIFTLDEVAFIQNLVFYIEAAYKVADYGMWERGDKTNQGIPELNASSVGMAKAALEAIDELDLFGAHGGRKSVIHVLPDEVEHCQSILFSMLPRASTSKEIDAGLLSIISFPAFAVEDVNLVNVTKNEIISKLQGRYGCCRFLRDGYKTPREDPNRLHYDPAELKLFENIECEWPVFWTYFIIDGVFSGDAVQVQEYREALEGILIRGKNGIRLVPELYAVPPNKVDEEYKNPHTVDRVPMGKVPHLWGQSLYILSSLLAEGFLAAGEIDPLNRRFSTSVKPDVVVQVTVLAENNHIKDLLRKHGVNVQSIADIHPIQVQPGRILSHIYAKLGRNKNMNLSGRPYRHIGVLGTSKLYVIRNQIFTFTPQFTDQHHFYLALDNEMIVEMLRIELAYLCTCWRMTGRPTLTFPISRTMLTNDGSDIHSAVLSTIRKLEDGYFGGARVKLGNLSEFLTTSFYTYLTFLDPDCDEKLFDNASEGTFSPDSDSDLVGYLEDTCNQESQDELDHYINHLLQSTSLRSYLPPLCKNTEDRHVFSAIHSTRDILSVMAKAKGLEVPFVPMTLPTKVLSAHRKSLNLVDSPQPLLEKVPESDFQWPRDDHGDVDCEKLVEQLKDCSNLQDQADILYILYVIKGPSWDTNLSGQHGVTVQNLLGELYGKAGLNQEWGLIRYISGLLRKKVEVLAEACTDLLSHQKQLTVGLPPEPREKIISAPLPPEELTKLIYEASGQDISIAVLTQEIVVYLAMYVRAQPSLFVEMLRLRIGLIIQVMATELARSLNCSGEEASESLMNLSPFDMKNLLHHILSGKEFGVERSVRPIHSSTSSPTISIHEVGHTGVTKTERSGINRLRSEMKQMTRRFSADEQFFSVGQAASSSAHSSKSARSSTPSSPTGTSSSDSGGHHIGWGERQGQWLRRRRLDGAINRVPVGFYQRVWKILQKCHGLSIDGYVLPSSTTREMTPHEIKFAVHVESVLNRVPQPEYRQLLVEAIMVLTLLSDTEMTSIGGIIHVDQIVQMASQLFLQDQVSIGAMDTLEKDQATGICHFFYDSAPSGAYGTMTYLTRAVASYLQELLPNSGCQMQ
Sequence of UniProt Q53EL6 (Q53EL6 whole entry, looked up): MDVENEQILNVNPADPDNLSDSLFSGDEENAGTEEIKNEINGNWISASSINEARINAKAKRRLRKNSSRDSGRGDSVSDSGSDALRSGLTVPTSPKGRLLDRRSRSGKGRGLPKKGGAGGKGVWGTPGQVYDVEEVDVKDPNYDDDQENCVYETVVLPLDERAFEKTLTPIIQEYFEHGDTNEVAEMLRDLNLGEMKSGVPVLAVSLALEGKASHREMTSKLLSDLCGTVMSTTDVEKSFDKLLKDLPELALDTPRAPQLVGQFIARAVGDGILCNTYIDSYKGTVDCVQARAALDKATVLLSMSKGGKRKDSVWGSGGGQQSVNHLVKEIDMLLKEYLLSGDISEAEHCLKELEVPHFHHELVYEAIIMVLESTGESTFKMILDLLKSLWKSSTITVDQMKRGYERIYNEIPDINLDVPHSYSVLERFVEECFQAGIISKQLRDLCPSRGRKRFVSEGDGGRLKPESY
Sequence of UniProt Q9NR12 (Q9NR12 whole entry, looked up): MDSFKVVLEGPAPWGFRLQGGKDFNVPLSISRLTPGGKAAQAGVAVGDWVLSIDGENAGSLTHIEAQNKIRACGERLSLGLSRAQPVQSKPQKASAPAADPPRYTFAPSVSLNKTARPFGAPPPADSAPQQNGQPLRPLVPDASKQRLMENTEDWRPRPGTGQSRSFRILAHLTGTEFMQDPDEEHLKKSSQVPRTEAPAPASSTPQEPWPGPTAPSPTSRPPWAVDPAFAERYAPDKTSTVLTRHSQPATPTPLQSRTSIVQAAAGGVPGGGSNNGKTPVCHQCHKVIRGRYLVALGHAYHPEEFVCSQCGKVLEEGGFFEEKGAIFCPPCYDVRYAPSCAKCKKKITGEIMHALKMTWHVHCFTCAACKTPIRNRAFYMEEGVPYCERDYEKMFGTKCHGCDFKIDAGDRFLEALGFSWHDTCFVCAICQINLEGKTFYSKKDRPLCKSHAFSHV
Sequence of UniProt Q92968 (Q92968 whole entry, looked up): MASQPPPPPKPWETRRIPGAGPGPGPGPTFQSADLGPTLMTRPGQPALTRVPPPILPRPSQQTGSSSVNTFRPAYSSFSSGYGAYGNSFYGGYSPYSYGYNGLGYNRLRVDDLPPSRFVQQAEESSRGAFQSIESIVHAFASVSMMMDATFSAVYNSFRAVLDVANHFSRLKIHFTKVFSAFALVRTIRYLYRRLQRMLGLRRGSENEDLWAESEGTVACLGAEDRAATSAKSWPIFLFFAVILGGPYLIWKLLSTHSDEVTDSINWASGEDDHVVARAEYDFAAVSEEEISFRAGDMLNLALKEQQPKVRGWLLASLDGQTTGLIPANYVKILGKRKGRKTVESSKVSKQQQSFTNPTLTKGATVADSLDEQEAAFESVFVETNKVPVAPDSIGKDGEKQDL
Sequence of UniProt P06454 (P06454 whole entry, looked up): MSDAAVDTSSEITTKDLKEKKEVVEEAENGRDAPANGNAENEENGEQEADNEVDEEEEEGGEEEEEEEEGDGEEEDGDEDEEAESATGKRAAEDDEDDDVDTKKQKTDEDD
Sequence of UniProt O00628 (O00628 whole entry, looked up): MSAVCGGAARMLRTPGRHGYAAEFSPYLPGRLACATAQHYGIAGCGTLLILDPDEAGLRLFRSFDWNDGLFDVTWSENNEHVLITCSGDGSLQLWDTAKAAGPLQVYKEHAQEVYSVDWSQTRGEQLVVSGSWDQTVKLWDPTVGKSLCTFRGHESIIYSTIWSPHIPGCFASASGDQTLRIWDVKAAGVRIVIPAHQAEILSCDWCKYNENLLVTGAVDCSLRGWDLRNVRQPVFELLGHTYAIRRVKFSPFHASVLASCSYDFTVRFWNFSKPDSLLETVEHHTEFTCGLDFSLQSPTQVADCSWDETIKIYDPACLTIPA

| Target | log2 fold change [1] | log2 fold change [2] | log2 fold change [3] | log2 fold change [4] | log2 fold change (Nexturastat A) | log2 fold change (vemurafenib) | log2 fold change [5] | log2 fold change [6] | log2 fold change (givinostat) | log2 fold change (barasertib) | log2 fold change [7] | log2 fold change (volasertib) | log2 fold change [8] | log2 fold change (epoxomicin) | log2 fold change [9] | log2 fold change [10] | log2 fold change [11] | log2 fold change (rosiglitazone) | log2 fold change [12] | log2 fold change [13] |
| --- | --- | --- | --- | --- | --- | --- | --- | --- | --- | --- | --- | --- | --- | --- | --- | --- | --- | --- | --- | --- |
| PEX7 (UniProt O00628) | 0.061 | -0.011 | 0.025 | -0.066 | -0.041 | -0.049 | 0.007 | -0.035 | -0.107 | -0.089 | 0.038 | 0.005 | -0.027 | 0.075 | -0.044 | -0.01 | 0.091 | -0.045 | -0.067 | 0.023 |
| PEX13 (UniProt Q92968) | 0.052 | -0.101 | 0.033 | -0.02 | 0.116 | -0.033 | 0.033 | -0.142 | -0.034 | 0.044 | -0.053 | -0.049 | -0.038 | -0.009 | 0.076 | 0.047 | 0.019 | 0.021 | 0.02 | -0.378 |
| PTMA (UniProt P06454) | 0.133 | -0.041 | 0.053 | 0.213 | -0.077 | 0.05 | -0.044 | -0.008 | -0.022 | -0.013 | -0.167 | 0.112 | -0.064 | 0.2 | 0.017 | -0.009 | -0.01 | -0.032 | -0.027 | -0.052 |
| PDS5A (UniProt Q29RF7) | 0.093 | -0.109 | 0.012 | 0.12 | 0.057 | 0.143 | 0.294 | 0 | 0.208 | 0.275 | -0.213 | -0.447 | 0.137 | 0.29 | -0.086 | 0.012 | -0.107 | 0.246 | 0.042 | -0.203 |
| PDLIM7 (UniProt Q9NR12) | 0.02 | -0.029 | -0.002 | 0.046 | -0.016 | 0.026 | 0.032 | 0.001 | 0.05 | 0.032 | -0.084 | -0.24 (active) | 0.012 | 0.013 | -0.053 | -0.064 | 0.039 | 0.039 | 0.023 | -0.021 |
| PDCD4 (UniProt Q53EL6) | 0.029 | -0.043 | 0.012 | 0.016 | -0.11 | 0.083 | 0.107 | -0.06 | 0.103 | 0.002 | -0.26 | -0.585 (active) | -0.013 | 0.055 | -0.045 | -0.053 | 0.065 | 0.056 | -0.107 | 0.011 |
| PRMT3 (UniProt O60678) | 0.016 | -0.025 | 0.044 | 0.076 | -0.026 | 0.056 | 0.055 | 0 | -0.013 | 0.035 | -0.126 | -0.411 (active) | 0.039 | 0.033 | 0.005 | -0.093 | 0.039 | 0.077 | -0.008 | -0.953 (active) |
| PHKA2 (UniProt P46019) | 0.028 | 0 | 0.028 | 0.053 | -0.038 | -0.014 | 0.052 | -0.07 | 0.048 | 0.057 | -0.049 | -0.094 | -0.174 | 0.071 | -0.047 | -0.029 | 0.01 | 0.026 | -0.002 | -0.35 (active) |
